# Screens: PubChem BioAssay, Broad Institute
# aSyn UTR act – Activators working through SNCA 5'UTR binding (MLPCN); alpha-synuclein 5'UTR reporter, activators screen; activity score, % (tested at 7.5 µM), hits read low; hit rate 7.1% among 300,000; AID 1814; in the data active = activity score below about -60%
# Starred values were filed as active, the others as inactive. A selection follows.
SMILES,aSyn UTR act
COc1cc(NC(=O)c2ccc3snnc3c2)cc(OC)c1,-65*
O=C(CSc1ccc2ccccc2c1Br)Nc1cccc(S(=O)(=O)NC2=NCCCCC2)c1,64
COc1ccccc1C(=O)NNC(=O)c1cccc(Cl)c1,-66*
COc1ccc(/C=C/C(=O)Nc2nonc2NC(C)=O)cc1,-155*
O=C(NC(=S)Nc1nc(-c2ccccc2)cs1)c1ccco1,-77*
C/C(=C\c1ccccc1)C(=O)Nc1ccc(Cl)cn1,-180*
COc1cc(/C=N/O)ccc1OCc1ccc(C(=O)O)cc1,116
CCOC(=O)c1c(C)[nH]c(C(=O)OCc2ccccc2F)c1C,-110*
Cc1ccc(-c2csc(NC(CO)c3nc4ccccc4n3CCOCCO)n2)cc1 (stereo not given),-71*
O=C(CSc1nc2ccccc2s1)N1CCCCC1,-110*
C=CCN=C1NN=C(c2cc(C)n(CCOC)c2C)CS1,86
O=C(NCC1CCCO1)C(=O)N/N=C/c1ccc(OCc2ccccc2Cl)cc1 (stereo not given),-106*
COc1ccccc1OCc1cc(C(=O)N2CC3C[C@@H]4CC2C[C@H](C3)C4)no1,-120*
O=C(N/N=C(\c1ccccc1)c1ccccn1)c1ccccc1Cl,68
Nc1c(C(=O)NCc2ccccc2)sc2nc(N3CCOCC3)c3c(c12)CCCC3,65
N#CCC(=O)N/N=C/c1cn(Cc2ccc(Cl)c(Cl)c2)c2ccccc12,61
c1ccc2oc(C3=NNC(=NC4CC4)SC3)cc2c1,-135*
COc1cc(CNc2ccc3[nH]c(=O)[nH]c3c2)ccc1OCc1ccccc1F,-107*
CNC(=S)N/N=C/c1c(C)nn(-c2ccccc2)c1Cl,-89*
C/C(=N\Nc1ccc(C(=O)O)cc1)c1ccc(S(=O)(=O)NCc2ccco2)cc1,-75*
CCCC(=O)Nc1nnc(/C=C/c2ccc(OC)cc2)s1,-107*
Cc1ccc(OC(=O)c2cccc([N+](=O)[O-])c2)c(-n2nc3ccccc3n2)c1,-278*
O=C(NCC1CCCO1)c1cc(-c2ccc(Cl)cc2Cl)on1 (stereo not given),-164*
Cc1nn(Cc2ccccc2Cl)c2sc(C(=O)NCCCn3ccnc3)cc12,-105*
C/C(CC1CC(COCC(C)C)OC1=O)=N\Nc1nc(-c2ccccc2)cs1 (stereo not given),-82*
SMILES,aSyn UTR act
CCC(=O)N1CCN(c2ccc(NC(=O)c3ccco3)cc2)CC1,-94*
O=C(CSc1ccccc1)Nc1nc2ccccc2[nH]1,-132*
CC(C)(C)c1ccc(-c2nnc(NC(=O)c3ccccc3)s2)cc1,-163*
CCN(CC)c1ccc(-c2nn3c(-c4ccccc4OC)nnc3s2)cc1,83
CCOc1cccc2sc(NC(=O)c3ccc(Br)s3)nc12,-81*
Cc1ccc(NCC(=O)N=Nc2c(O)[nH]c3ccc([N+](=O)[O-])cc23)cc1,-172*
C/C(=N\Nc1ccc([N+](=O)[O-])cc1)c1ccc(O)cc1,-217*
Nc1[nH]n(-c2ccccc2)c(=O)c1N=Nc1ccc2c(c1)OCO2,-205*
Cc1cc(C(=O)Nc2ccc([N+](=O)[O-])cn2)cs1,-137*
COCCN(C(=O)COC(=O)/C=C/c1ccccc1Cl)c1c(N)n(Cc2ccccc2)c(=O)[nH]c1=O,-92*
O=C(c1cccs1)c1coc2ccc(O)cc12,-200*
CCc1ccc(NC(=O)c2cc(C(C)C)on2)cc1,-103*
COc1ccc(NCC(=O)Nc2ccccc2C#N)cc1Cl,-68*
O=[N+]([O-])c1nn(-c2ccc3c(c2)OCCO3)n(O)c1=NC1CCCCCC1,-91*
CCn1nnc(NC(=O)c2ccc(-c3ccc(Cl)cc3)o2)n1,-64*
COc1cccc2cc(C(=O)OCC(=O)NCc3ccc4c(c3)OCO4)c(=O)oc12,-92*
COc1cccc(Cn2c(N)c(C#N)c3nc4ccccc4nc32)c1OC,53
Cc1[nH]c2ccccc2c1C(=O)CN1C(=O)NC2(CC(C)CC(C)(C)C2)C1=O (stereo not given),57
N#Cc1c(N)nc2c(c1N)CC(=O)N2c1ccc(Cl)cc1,-132*
COc1ccccc1-n1cnc2sc(-c3ccccc3)cc2c1=O,-142*
Nc1c(C(=O)Nc2cccc(Cl)c2Cl)sc2nc(-c3cccnc3)ccc12,-62*
COc1c(C(=O)Nc2nccs2)ccc2ccccc12,-172*
CN(C)N=Nc1ccc(-c2cn(Cc3ccccc3)cn2)cc1,-74*
Cc1nc2ccccc2n1-c1nc(-c2ccco2)cc(C(F)(F)F)n1,90
CCn1c(C)cc(/C=C2/NC(=O)N(c3ccccc3)C2=O)c1C,-153*
SMILES,aSyn UTR act
CC(C)CN=CC1=C(O)c2ccccc2C1=O,-83*
Cc1ccc(-c2ccc(SCC(=O)Nc3nonc3C)nn2)cc1,-87*
COc1cccc(-c2cc(C(=O)Nc3ccc4c(c3)OCO4)no2)c1,-66*
O=C(Cc1cccs1)Nc1cccc(-c2nc3cc4ccccc4cc3[nH]2)c1,-92*
Cn1c(SCc2ccccc2F)nnc1-c1cnccn1,-187*
COc1ccc(-c2ncc3ccccn23)cc1,-142*
N/C(=N\OC(=O)Cc1ccccc1)c1ccccn1,-77*
O=C(N/N=C/c1ccc(OCc2ccccc2)cc1)c1ccncc1,-164*
Cn1c(-c2ccc3ccccc3n2)nc2cnccc21,-74*
CCCC(=O)Nc1ccc(-c2cn3cccnc3n2)cc1,-85*
N/C(=N\OC(=O)CC1CCCCC1)c1ccc(Br)cc1,-83*
CNC(C)C#Cc1ccc2oc3cc(C)c(C)cc3c(=O)c2c1 (stereo not given),-196*
CC1=C([N+](=O)[O-])C(c2cccc(Br)c2)C2=C(N1)c1ccccc1C2=O (stereo not given),90
CCCCN1CC(O)=C(c2nc3ccccc3[nH]2)C1=N,-107*
CCOC(=O)C1=C(C)NC2=C(C(=O)c3ccccc32)C1c1ccc([N+](=O)[O-])o1 (stereo not given),-63*
Cc1cc(NC(=O)c2ccc([N+](=O)[O-])cc2Cl)no1,-129*
Cc1ccccc1COc1ccc(/C=N/NC(=O)c2nnn(-c3nonc3N)c2CN2CCC(C)CC2)cc1,-78*
Oc1ccc(N=Cc2ccc(OCc3ccccc3)cc2)cc1,-92*
CCN(CC)S(=O)(=O)c1cccc(C(=O)NCCc2ccccc2)c1,-159*
CC(C)CC(=O)Nc1ccc2nn(-c3ccccc3)nc2c1,-178*
Cc1sc2c(c1C)CN(C(C)(C)C)CN2C(=O)c1ccccc1,-64*
CC(C)(C)NC(=O)C(c1ccncc1)N(Cc1ccco1)C(=O)c1ccc(-c2ccccc2)[nH]1 (stereo not given),-83*
O=C(Nc1ccc2ccccc2c1)c1cccnc1,-161*
Cc1ccc(-c2nn(-c3ccccc3)cc2CO)cc1,-104*
CCOc1c(Br)cc(CNc2ccc3c(c2)OCCO3)cc1OC,97
SMILES,aSyn UTR act
c1ccc(CSc2ccc(-c3ccc4c(c3)OCO4)nn2)cc1,-150*
O=C(Nc1ccc2c(c1)oc1ccccc12)N1CCOCC1,-140*
COc1ccc(C(NC(C)=O)c2ccc3cccnc3c2O)c(OC)c1 (stereo not given),83
COc1ccc(C(=O)Cc2nnc(C)s2)cc1,-99*
CCOc1ccc(N(C(=O)c2cc3ccccc3oc2=O)C2C=CS(=O)(=O)C2)cc1 (stereo not given),-88*
COc1cccc(C(=O)Nc2ccc3c(c2)C(=O)c2ccccc2C3=O)c1,-164*
O=C(Nc1ccccn1)c1ccc2c(c1)S(=O)(=O)c1ccccc1C2=O,-90*
Cc1ccc2oc(-c3cccc(NC(=O)Cc4cccs4)c3)nc2c1,-71*
Cn1cc(NC(=O)OCc2ccc(Cl)cc2)c(C(F)(F)F)n1,-109*
CCOc1ccc(-n2nc3ccc(NC(=O)CC)cc3n2)cc1,-120*
O=C(NCc1cccnc1)c1ccc(-c2cc3ccccc3oc2=O)cc1,-139*
CCCc1ccc2oc(C(=O)N3CCC(COC)C3)c(C)c2c1 (stereo not given),-113*
Cc1ccc(SC(C)c2nc(-c3ccccc3)no2)cc1 (stereo not given),-98*
O=c1[nH]c2ccccc2nc1/C=C(\O)c1cccs1,-174*
